Measurements published in PubChem BioAssay (EPA / NIEHS).
Calls of active or inactive are those of the source. Rule for the calls: active = hit-call score of the fitted dose curve at least 0.9, where 1 is the maximum; inactive = score below 0.9.

These compounds were tested on Interleukin 6 (IL6), IL6 (gene 3569) (assay: LTEA_HepaRG_IL6: Life Technologies and Expression Analysis (LTEA) Assay for Interleukin 6 (IL6) using HepaRG (AID 2283509)). Details: mRNA level, 48 h; actives raise or lower the signal.
Procedure, shortened: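 HepaRG, ~100,000 cells/well, 48 h pre-culture; serum-free induction medium; cmpd 8-pt half-log from 100 uM, 0.5% DMSO, duplicate, 48 h. Lysis in RLT, TaqMan qRT-PCR; gain or loss vs DMSO.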
For `Nc1c(Cl)c(Cl)nc(C(=O)O)c1Cl`, the outcome was “inactive”.
In the case of `Cn1c(-c2ccccc2)cc(-c2ccccc2)[n+]1C`, the outcome is reported as “inactive”.
For `Clc1nc(Cl)nc(Nc2ccccc2Cl)n1`, the outcome was “inactive”.
`COc1cc(OC)nc(NC(=O)NS(=O)(=O)c2ncccc2OCC(F)(F)F)n1` was tested, and the outcome was “inactive”.
With `Cc1cc(C)nc(Nc2ccccc2)n1` the outcome was “inactive”.
In the case of `CSC(=O)c1c(C(F)F)nc(C(F)(F)F)c(C(=O)SC)c1CC(C)C`, the outcome is reported as “inactive”.
With `CCOc1cc(C(C)(C)C)ccc1C1COC(c2c(F)cccc2F)=N1` (centres undefined) the outcome was “inactive”.
`O=C(Nc1ccccc1-c1ccc(Cl)cc1)c1cccnc1Cl` was tested, and the outcome was “inactive”.
In the case of `COP(=O)(OC)O/C(C)=C/C(=O)N(C)C`, the outcome is reported as “inactive”.
`COP(=S)(OC)Oc1ccc([N+](=O)[O-])c(C)c1` was tested, and the outcome was “inactive”.
In the case of `CNC(=O)N(C)c1nnc(C(C)(C)C)s1`, the outcome is reported as “inactive”.
In the case of `Nc1cnn(-c2ccccc2)c(=O)c1Cl`, the outcome is reported as “inactive”.
For `COC(=O)NS(=O)(=O)c1ccc(N)cc1`, the outcome was “inactive”.
For `Nc1c(Cl)c(F)nc(OCC(=O)O)c1Cl`, the outcome was “inactive”.
For `Cc1cnc(C2=NC(C)(C(C)C)C(=O)N2)c(C(=O)O)c1` (centres undefined), the outcome was “inactive”.
`COC(=O)NC(=S)Nc1ccccc1NC(=S)NC(=O)OC` was tested, and the outcome was “inactive”.
`CNC(=O)Oc1cccc2ccccc12` was tested, and the outcome was “inactive”.
For `COC(=O)N(C(=O)N1CO[C@@]2(C(=O)OC)Cc3cc(Cl)ccc3C2=N1)c1ccc(OC(F)(F)F)cc1`, the outcome was “inactive”.
With `CCC(C)n1c(=O)[nH]c(C)c(Br)c1=O` (centres undefined) the outcome was “inactive”.
